The list is not random: actives were taken first. Their share in the collection is about 18%.
TDP1 cell CPT: DT40-hTDP1 cell growth loss with CPT. chicken DT40 Tdp1-/-;hTDP1 cells + 20 nM CPT, ATP luminescence, 48 h. Potency, µM (series often up to 46.2 µM), inactives show top-dose activity change, negative = growth inhibition, usual class: inhibitors. 12% of 420,000 active. AID 686979; also: potency is read from the fitted curve at half-maximal effect; nearly all actives have a fitted effect of over 55% in size
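Chicken DT40 Tdp1-/- cells stably complemented with human TDP1 were seeded at 400 cells/well in medium containing 20 nM camptothecin, exposed to pin-transferred compounds, and grown at 37 °C for at least 48 hr. Viability was read as ATP luminescence.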
TDP1 cell noCPT: qHTS for Inhibitors of human tyrosyl-DNA phosphodiesterase 1 (TDP1): qHTS in cells in absence of CPT. DT40 Tdp1-/- hTDP1 cells, no CPT, ATP luminescence, 48 h. Potency, µM (titrated, usually from 46.2 µM), for the others: at the top dose activity change, negative = growth inhibition, hits mostly inhibitors. 15% of 420,000 active; also: potency is read from the fitted curve at half-maximal effect; nearly all actives have a fitted effect of over 55% in size
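Readout: luminescence from CellTiter-Glo after 30 min in the dark at RT. Cells: DT40 Tdp1-/- with stable hTDP1, 400/well. Exposure: compounds alone, ≥48 hr, 37 °C.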
CtBP-E1A blk: CtBP/E1A binding inhibition | AlphaScreen GST-E1A/His-CtBP binding, 1536-well; active compounds read low | activity change, % (no concentration beside the values) | 0.49% of 340,000 active | AID 651724; in the data active = activity change below about -65%; inconclusive = mostly about -30% to -63%
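In 5 uL wells, 23 nL compound meets equimolar GST-E1A and His-CtBP (5X stock 125 nM each) for 2 h, 37 °C. Beads (5X, 50 ug/mL) then 1 h, 37 °C, dark.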
Six1-Eya2 inh: blocks human Six1 binding to Eya2; Q15475+O00167; AlphaScreen GST-Six1/His-Eya2 binding, biochemical; active compounds read low; activity change, % (test concentration not listed); 0.56% of 360,000 active; in the data active = activity change below about -65%; inconclusive = mostly about -30% to -63%
Target sequence (O00167 whole entry, looked up): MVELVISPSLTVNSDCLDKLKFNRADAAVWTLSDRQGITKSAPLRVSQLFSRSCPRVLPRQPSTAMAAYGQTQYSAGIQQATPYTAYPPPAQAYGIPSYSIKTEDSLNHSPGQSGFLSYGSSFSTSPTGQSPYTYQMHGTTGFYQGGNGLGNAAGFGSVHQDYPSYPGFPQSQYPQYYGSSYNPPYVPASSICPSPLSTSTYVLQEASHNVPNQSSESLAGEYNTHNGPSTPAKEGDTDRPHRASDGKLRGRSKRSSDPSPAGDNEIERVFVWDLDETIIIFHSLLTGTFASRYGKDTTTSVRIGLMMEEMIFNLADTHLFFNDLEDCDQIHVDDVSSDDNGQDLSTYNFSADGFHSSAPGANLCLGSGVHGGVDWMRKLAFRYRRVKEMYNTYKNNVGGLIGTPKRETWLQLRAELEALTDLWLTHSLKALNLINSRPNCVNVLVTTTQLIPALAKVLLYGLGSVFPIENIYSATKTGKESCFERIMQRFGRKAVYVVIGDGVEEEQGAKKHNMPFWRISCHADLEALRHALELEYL
Target sequence (Q15475 whole entry, looked up): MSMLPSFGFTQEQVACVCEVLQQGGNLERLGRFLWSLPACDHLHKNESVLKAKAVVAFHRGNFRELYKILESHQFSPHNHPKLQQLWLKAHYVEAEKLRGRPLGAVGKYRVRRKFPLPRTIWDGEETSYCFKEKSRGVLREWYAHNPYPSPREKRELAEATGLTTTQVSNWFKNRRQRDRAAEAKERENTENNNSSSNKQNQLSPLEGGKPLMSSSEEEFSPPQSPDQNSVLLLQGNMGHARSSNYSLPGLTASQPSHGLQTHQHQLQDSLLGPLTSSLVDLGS
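Six1/Eya2 binding was read as AlphaScreen signal after compounds were pinned into GST-Six1 plus His-tagged Eya2 (5X stock 250/500 nM) in pH 8.0 Tris/NaCl/TCEP buffer, beads added, then incubated 1 h, 37 C, dark.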
TDP1 inh: blocks human tyrosyl-DNA phosphodiesterase 1 | 0.28% of 350,000 active | recombinant TDP1, AlphaScreen DNA substrate cleavage | Q9NUW8 | Potency, µM (titrated, usually from 130 µM), without a hit: at the highest dose activity change, negative = inhibition, actives largely listed as inhibitors; also: potency is read from the fitted curve at half-maximal effect; nearly all actives have a fitted effect of over 40% in size
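E. coli-derived human Tdp1, 1 nM final. Cpd preinc 15 min RT; substrate 15 nM final, 5 min RT; AS bead mix 10 ug/ml final, 10 min RT. Signal loss = tyrosine-FITC cleavage. No-enzyme wells = max signal.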
IL-1B inflam inh: blocks inflammasome-driven IL-1 beta release; THP-1 LPS/ATP IL-1B secretion, AlphaLISA, 16 h; active compounds read low; activity change, % at 57.5 µM; 4.7% of 360,000 active; in the data active = activity change below about -50%; inconclusive = mostly about -30% to -49%
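THP-1 cells pretreated 1 hr with compounds (up to 57.5 uM final), then stimulated with LPS (250 ng/mL final) plus ATP (1.25 mM final); secreted IL-1B measured by AlphaLISA after 16 hr, decreased signal indicating inhibition.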
* marks the source's active call; other numbers are inactive results; ? = inconclusive; / = no result given; [ ] = dose if it differs, or a comment. Unless noted, calls follow the shape of the dose curve; as a rule, active = well fitted curve in the direction sought with a large enough effect; inconclusive = small, poorly fitted or top-dose-only effect, or another doubt; inactive = no such curve, though single readings can be large; an effect the other way counts as inactive or inconclusive. % is scaled to controls: 0 for no effect and ±100 for the full control effect.

SMILES	TDP1 cell CPT	TDP1 cell noCPT	CtBP-E1A blk	Six1-Eya2 inh	TDP1 inh	IL-1B inflam inh
Cc1ccc2c(=O)cc(C(=O)Nc3sc4c(c3C(=O)NCc3ccccc3)CCCC4)oc2c1C	2.3%	-8.9%	/	/	3.7%	/
O=C(Oc1ccc(C(=S)N2CCC(O)CC2)cc1)c1ccc(Cl)cc1	23.8%	-6.0%	-84.2*	-90.0*	-5.1%	6.0
Nc1sc(-c2ccccc2)cc1C(=O)O	/	/	/	/	-3.5%	/
CCCCn1cnc2c(SCc3ccccc3)nc(N)nc21	?	?	1.4	4.0	/	-50.4*
CN(c1ccccc1)S(=O)(=O)c1ccc(NC(=O)C2CC2)cc1	0.4%	-16.4%	5.2	-1.2	3.4%[56.1 µM]	0.6
CCOC(=O)c1c(CN2CCCCC2)n(C)c2cc(Br)c(OC)cc12	?	11.2µM*	-9.1	-20.1	-2.1%	-1.7
CCOC(=O)c1ccc(N2C(=O)c3n[nH]c(C)c3C2c2ccc(O)cc2)cc1 (stereo not drawn)	-19.6%	?	-3.7	-1.9	2.9%	14.7
Cc1ccc(S(=O)(=O)N2CC3(O)CN(C(=O)OC(C)C)N(C(=O)OC(C)C)CC3(OC(=O)NCc3ccccc3)C2)cc1 (stereo not drawn)	?	20.6µM*	1.6	-5.1	/	-23.6
COc1cccc(/C=C2/CCC(CN(C)C)C2=O)c1 (stereo not drawn)	2.31µM*	2.31µM*	0.6	-17.4	/	-100.3*
Cc1cc(N2CCCC2=O)ccc1S(=O)(=O)Nc1c(C)nn(C)c1C	?	9.2µM*	/	3.1	-7.7%	33.8
O=C(Nc1ccncc1)c1ccc2c(c1)S(=O)(=O)c1ccccc1C2=O	14.6µM*	11.6µM*	1.7	-7.8	0.0%	1.9
Cc1cc(N=Cc2c(O)n(-c3cccc(Cl)c3)c(=O)c3ccccc23)no1	11.6µM*	20.6µM*	1.1	-5.8	2.6%	0.0
CCOC(=O)c1csc(NC(=O)Nc2cccc(Cl)c2)n1	?	?	7.4	7.5	8.5%	4.6
CCS(=O)(=O)CCSc1nc(-c2ccc(Br)cc2)cc(-c2ccccc2)c1C#N	-14.5%	-13.6%	/	/	-0.4%[12.3 µM]	/
CN(C)c1ccc(C(=O)NCC(c2cccs2)N2CCOCC2)cc1[N+](=O)[O-] (stereo not drawn)	-12.4%	-28.6%	0.3	-1.7	/	-6.7
O=C(Nc1cccc(F)c1)C1CCN(C(=O)c2ccc(Br)cc2)CC1	?	?	1.9	3.3	3.4%	0.0
O=S(=O)(c1ccc(Cl)cc1)n1ccc(-c2cccc(OCc3c(F)cccc3Cl)c2)n1	-28.8%	?	-6.8	2.5	0.0%	-9.7
c1ccc(-c2nc(-c3ccccn3)nc(-c3ccccn3)n2)nc1	?	14.6µM*	?	?	11.2%	-14.0
Cc1nnc(NC(=O)C(C)Sc2nncn2C)s1 (stereo not drawn)	-2.2%	-22.4%	-2.5	-0.4	-2.1%	-9.6
COC(=O)c1ccc(OC)c(CSc2nnc(-c3ccc(C(C)(C)C)cc3)o2)c1	16.4µM*	20.6µM*	-2.2	0.4	-7.0%	-2.9
CCc1cc(C(c2cccc(OC)c2)N2CCOCC2)c(NC(=O)c2ccccc2)s1 (stereo not drawn)	?	14.6µM*	5.0	-1.9	0.0%	?
CC1=C/C(=C(\c2cc(C)c(O)c(Br)c2)c2ccccc2S(=O)(=O)O)C=C(Br)C1=O	?	?	-75.4*	-91.6*	15.5%	-80.6*
CN(C)S(=O)(=O)c1cccc(C(=O)NCC2(N3CCOCC3)CCCCC2)c1	-14.2%	?	/	0.9	1.2%	-5.4
O=C1CC[C@@H](O)CCN1CC[C@H](Sc1ccc(Br)cc1)c1ccccc1	23.1µM*	10µM*	3.3	-2.8	0.7%	-16.6
COc1ccc(C)cc1NC(=O)C(OC(=O)Cn1cnc2c1c(=O)n(C)c(=O)n2C)c1ccccc1 (stereo not drawn)	0.1%	3.5%	5.4	2.4	/	0.9
SMILES	TDP1 cell CPT	TDP1 cell noCPT	CtBP-E1A blk	Six1-Eya2 inh	TDP1 inh	IL-1B inflam inh
N#CC1=C(N)C(C#N)(C#N)C(c2cccnc2)C2CN(C(=O)OCc3ccccc3)CC=C12 (stereo not drawn)	16.4µM*	?	-6.3	-4.2	4.7%	-20.8
CN1CCN(c2nc3c(c(=O)n(C)c(=O)n3C)n2Cc2cccc(Br)c2)CC1	-23.0%	-6.6%	-14.1	-3.7	7.9%	?
O=[N+]([O-])c1cccc(CSc2ncnc3ccccc23)c1	-16.1%	?	/	-21.1	0.5%	-60.8*
COc1ccc(NC(=O)C2CCCN(c3c4c(nc5ncnn35)CCC4)C2)cc1 (stereo not drawn)	14.6µM*	23.1µM*	4.3	1.4	9.6%	-1.0
CN(C)c1ccc(/C=N/N(CCO)C2=NS(=O)(=O)c3ccccc32)cc1	17.9%	-8.0%	/	-66.9*	/	-17.9
OCCOCCn1c(CCNc2nc(-c3ccc(Cl)cc3)cs2)nc2cc(Cl)c(Cl)cc21	?	?	1.0	0.6	/	-16.0
COc1ccc(OC)c(NC(=O)Nc2nc(CN(C)C)cs2)c1	-25.5%	-23.0%	-1.6	-2.0	/	-3.3
COc1ccc(NC(=O)CSc2cn[nH]n2)cc1OC	1.2%	?	-4.2	-16.9	4.9%	-4.9
CC1CCCCN1Cc1ccc(-c2nn[nH]n2)cc1 (stereo not drawn)	-3.9%	5.0%	3.2	-4.7	1.0%	5.9
O=C(c1cc(COc2ccc3ncccc3c2)on1)N1CCCCCC1	4.11µM*	2.59µM*	8.5	1.3	0.0%	-11.0
CCN(c1ccccc1)S(=O)(=O)c1ccc(NC(=O)c2nc(SC)ncc2Cl)cc1	11.6µM*	20.6µM*	/	/	6.1%	/
CC(=O)NCCc1nc2ccccc2n1Cc1ccccc1	4.2%	-18.6%	-22.3	3.9	6.9%	-25.9
Nc1nc(CCl)nc(Nc2cccc3ccccc23)n1	?	3.26µM*	/	7.3	9.6%	-99.9*
Cc1ccc(Cl)cc1Nc1nn2c(=O)c3ccc(C(=O)NC4CCC(C)CC4)cc3nc2s1 (stereo not drawn)	-26.9%	?	/	/	2.8%	/
